The list is not random: actives were taken first. Their share in the collection is about 11%.
AMA1-RON2 inh = qHTS for Inhibitors of AMA1-RON; Towards Development of Antimalarial Drug Lead: Primary Screen; Plasmodium falciparum AMA1 (3D7) - RON2 peptide interaction; Potency, µM (highest dose often 58.2 µM), inactives show at the highest dose activity change, negative = inhibition, actives largely listed as inhibitors; 360,000 compounds, 0.2% hits; AlphaScreen AMA1-biotinylated RON2 peptide binding;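 also: 0% = vehicle wells and -100% = peptide control; nearly all actives have a fitted effect of over 45% in size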
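AMA1 (3D7) with his tag at 25 nM final met compounds first, then biotinylated RON2 peptide at 25 nM; detection used donor plus acceptor beads, 10 µg/mL apiece, read by AlphaScreen after 30 min at room temperature.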
Pf growth 48h = Primary qHTS for delayed death inhibitors of the malarial parasite plastid, 48 hour incubation. 310,000 compounds, 5.9% hits. P. falciparum luciferase growth in erythrocytes, 48 h. Potency, µM (doses to about 28.7 µM), inactives show at the highest dose activity change, negative = inhibition, hits mostly inhibitors
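Growth was read as firefly luciferase luminescence after a 48 h, 37 C, 5% CO2 exposure of compounds to reporter-bearing P. falciparum cultures (0.1% parasitemia, 2% hematocrit final) in Albumax-supplemented RPMI 1640.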
Pf growth 96h = Primary qHTS for delayed death inhibitors of the malarial parasite plastid, 96 hour incubation | P. falciparum luciferase reporter growth, 96 h | Potency, µM (doses to about 28.7 µM), for inactives: at the top dose activity change, negative = inhibition, actives largely listed as inhibitors | 320,000 compounds, 6.9% hits | AID 504834, 2011
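Erythrocytes infected with luciferase-expressing P. falciparum were dispensed at 2% hematocrit and 0.05% parasitemia (final), then incubated with compounds 96 hours at 37 C in 5% CO2. Luminescence after detection reagent addition reported growth.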
HCV inhibitor = qHTS Assay for Inhibitors of Hepatitis C Virus (HCV). Huh7.5.1 HCVcc-Cre infection, luciferase reporter, 44 h. Potency, µM (highest dose often 41.8 µM), for the others: at the top dose activity change, negative = inhibition, actives largely listed as inhibitors. 340,000 compounds, 3.4% hits. AID 651820, 2012
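HCVcc-Cre virus at an moi near 0.5 was added right after compound to cells cultured 4 h from seeding (1,000 cells/well). Luciferase activity was determined 44 h later, 15 min after substrate addition at RT.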
* marks the source's active call; other numbers are inactive results; ? = inconclusive; nt = no result shown; [ ] = another dose, or the depositor's remark. Calls follow the shape of the dose curve; as a rule, active = well fitted curve in the direction sought with a large enough effect; inconclusive = small, poorly fitted or top-dose-only effect, or another doubt; inactive = no such curve, though single readings can be large; an effect the other way counts as inactive or inconclusive. Unless noted, % is scaled to controls: 0 for no effect and ±100 for the full control effect; potency is read from the fitted curve at half-maximal effect.

SMILES	AMA1-RON2 inh	Pf growth 48h	Pf growth 96h	HCV inhibitor
COc1ccc(Nc2c(-c3ccco3)nc3cccc(C)n23)cc1	-24.6%	0.0%	2.62µM*	-13.2%
O=P(c1ccccc1)(c1ccccc1)c1nc(-c2ccccc2)oc1NCc1ccccc1	-23.3%	5.86µM*	9.28µM*	6.4%
Cc1ccc(CN2CCN(Cc3ccc(-n4cccn4)cc3)CC2CCO)cc1 (centres undefined)	4.7%	-14.5%	-17.2%	-29.4%
O=C(C[n+]1cc(Br)cc(Br)c1)c1ccccc1	-3.8%	12.9%	0.165µM*	1.6%
COC(=O)C1=CN(Cc2cccs2)C=C(C(=O)OC)C1c1ccc(OC)cc1OC	49.6%	?	30.1%	-11.3%
Cc1ccc(-c2nc3cnccn3c2Nc2c(C)cccc2C)o1	-2.8%	nt	4.1%	?
COCC(C)n1c(COc2ccccc2F)nnc1SCC(=O)c1c(N)n(C)c(=O)n(C)c1=O (centres undefined)	-9.2%	10.4µM*	?	-0.8%
Cc1sc2nc(-c3ccccn3)[nH]c(=O)c2c1-c1ccccc1	65.0%	1.47µM*	?	10µM*
Cc1cc(OCc2cc(C(=O)N3CCN(C)C(=O)[C@@H]3C)no2)cc(C)c1Cl	-9.5%	?	?	12.6µM*
Cc1cccc(Nc2nc(NCCCN3CCOCC3)nc(N)c2[N+](=O)[O-])c1	-23.1%	14.7µM*	?	?
Cc1oc(-c2cccc(Cl)c2)nc1CS(=O)(=O)CC(=O)NCCCN1CCOCC1	-0.1%	?	?	-4.1%
COC(=O)c1c(C)[nH]c(C(=O)COc2ccc3ccc(=O)oc3c2)c1C	-6.9%	?	8.7%	?
C#CCOCCOCCOCCNc1nc(N2CCN(C(=O)C(CCC(=O)O)n3cc(C(N)CC(C)C)nn3)CC2)nc(N2CCN(C(=O)C(Cc3cc4ccccc4[nH]3)n3cc(C(N)Cc4ccc(O)cc4)nn3)CC2)n1 (centres undefined)	12.4%	-13.2%	2.0%	-7.8%[8.37 µM]
CNC(=O)[C@H](C)[C@@H]1C[C@@]1(C)[C@@H](NC(=O)OCc1ccccc1)c1ccccc1	-9.2%	13.1µM*	?	-3.2%[8.37 µM]
O=C(CC(Nc1ccc(F)cc1)C(=O)OCC(=O)c1cccs1)c1ccccc1 (centres undefined)	-29.4%	70.1%	0.0%	6.2%
O=C(NCc1ccccc1)C12CN(Cc3ccccc3)CC1C(c1cccc([N+](=O)[O-])c1)=NO2 (centres undefined)	-3.6%	?	1.2%	?
CCC1CSC(Nc2ccc(C(=O)/C=C/c3ccc(Oc4ccccc4)cc3)cc2)=N1 (centres undefined)	-13.7%	10.4µM*	6.57µM*	?
O=C(CC(c1ccccc1)c1cc(Cl)ccc1O)N1CCOCC1 (centres undefined)	-0.6%	11.4%	-32.5%	-4.9%
c1ccc2c(c1)ncn2-c1ncnc2sc3c(c12)CCCC3	13.3%	18.7%	-0.8%	-4.8%
CN(C)N=Nc1ccc(-c2cn(Cc3ccccc3)cn2)cc1	-9.5%	?	4.65µM*	11.4%
FC(F)Oc1ccc(NC(=S)NC23CC4CC(CC(C4)C2)C3)cc1	10.8%	4.15µM*	4.15µM*	?
COc1ccc(CNC(=O)c2oc3ccc(S(=O)(=O)N4CCOCC4)cc3c2C)cc1	3.7%	11.7µM*	?	-28.9%
Cc1oc2cc3oc(=O)c(CCC(=O)N4C[C@H]5C[C@@H](C4)c4cccc(=O)n4C5)c(C)c3cc2c1C	4.6%	?	2.94µM*	-25.9%
O=C(CN1CCN(c2ccccc2)CC1)Nc1cccc(C(F)(F)F)c1	20.1%	5.3%	-24.2%	9.0%
Cc1cc(CNC(=O)c2cc(-c3ccccc3)nc3ccccc23)nn1C	13.1%	-12.5%	1.0%	-12.6%
SMILES	AMA1-RON2 inh	Pf growth 48h	Pf growth 96h	HCV inhibitor
COc1ccc(Br)cc1C1N2CC3(C)CN1CC(C)(C2)C3=O (centres undefined)	2.3%	29.8%	57.4%	13.3%
CN(Cc1ccccc1)C(=O)CCn1c(=O)c2cccn2c2cccnc21	-3.6%	?	?	5.2%
O=S(=O)(Nc1ccccc1)c1cccc2nsnc12	-0.1%	5.4%	8.28µM*	-4.8%
Cc1cc(C(=O)CN2C(=O)NC(c3ccccc3)(c3ccccc3)C2=O)c(C)n1Cc1ccccc1	-13.3%	?	8.28µM*	-48.4%
CC(=O)NC1=C(N(C)C2CCS(=O)(=O)C2)C(=O)c2ccccc2C1=O (centres undefined)	8.8%	13.1µM*	2.08µM*	-58.0%
CCN(CC)CCCNc1oc(-c2ccccc2[N+](=O)[O-])nc1C#N	104.8%	?	2.62µM*	26.0%
CC(NC(=O)C12CC3CC(CC(C3)C1)C2)c1ccc2c(c1)OCCO2 (centres undefined)	0.7%	nt	?	1.5%
C/C(=N\NC(=O)C1COc2ccccc2O1)c1ccc(C)o1 (centres undefined)	64.8%	nt	-28.0%	2.9%
CC1=CC(C)C2(COC(c3ccc[n+](C)c3)OC2)C(C)C1 (centres undefined)	-1.4%	?	10.4µM*	6.9%
CN(C(=O)c1ccc(Oc2ccc([N+](=O)[O-])cc2)cc1)C1CCCCC1	-1.1%	-0.4%	0.0%	12.6µM*
Cc1ccc(CNC(=O)C23CN(Cc4ccccc4)CC2C(c2ccc([N+](=O)[O-])cc2)=NO3)cc1 (centres undefined)	-18.3%	11.7µM*	?	-71.4%
Cc1ccc(NC(=O)c2ccc(Br)o2)cc1S(=O)(=O)N(C)C	-4.3%	-2.8%	21.1%	?
Cc1nn(-c2ccccc2)c(N2CCCC2)c1/C=N/NC(=S)Nc1ccccc1F	76.6%	10.4µM*	?	?
COc1c2c(cc3ccc(=O)oc13)CCO2	-1.5%	?	?	-2.7%
COCc1cc(=O)[nH]c(N2CCN(C(=O)c3ccco3)CC2)n1	5.8%	35.7%	12.0%	13.6%
Cc1cc(C)c(O)c(-c2cc(C(=O)Nc3ccc(S(=O)(=O)N4CCOCC4)cc3)[nH]n2)c1	54.1%	5.86µM*	nt	10µM*
COc1ccc(CN(C)C(=O)c2[nH]c(C)c(C(C)=O)c2C)cc1F	-14.9%	3.1%	-16.7%	?
O=C(Cn1c(=O)oc2cc(S(=O)(=O)N3CCCC3)ccc21)Nc1cccc(C(F)(F)F)c1	-1.9%	35.8%	11.7µM*	?
CNC(=S)N/N=C/c1cn(CCOc2cccc(OC)c2)c2ccccc12	28.7%	?	?	10µM*
O=C(Nc1cccc2[nH]c([C@H]3C[C@H](O)[C@@H](CO)O3)nc12)NC(c1ccccc1)c1ccccc1	-6.5%	nt	nt	nt
CCOc1ccc(C(C(=O)NCC2CCCO2)N(Cc2cccs2)C(=O)c2snc(C(N)=O)c2N)cc1 (centres undefined)	-1.8%	13.1µM*	?	?
Cc1cc(C)cc(-n2nnc(C(=O)NCc3ccc(Cl)cc3)c2N)c1	-6.3%	?	-19.2%	?
CCNc1nc(SCCOc2ccc(Cl)cc2Cl)nc(N(C)C)n1	11.0%	?	?	?

Source: PubChem BioAssay
